Source: PubChem BioAssay (NCI)
Where “and” joins values, the source holds several entries; their conditions need not be identical. Equal values may be shown once. Compounds without any hit were thinned out: in the full panel of roughly 83,000, 20% have a hit.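 Note: values are percent growth. 100 is the growth of untreated cells, values between 100 and 0 indicate rising inhibition; between -100 and 0 indicates cell death.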 Some compounds were tested as several samples or in several runs, with calls that do not always agree. Calls of active or inactive are those of the source. The calls were made as follows: active = growth percent below 10; inactive = the rest.

What was measured:
Assay in all cases: NCI-60 one-dose screen, 48 h (100 = growth as untreated, 0 = no growth, -100 = all killed)
Details in all cases: 10 µM
HOP-92 NSCLC = tested on: HOP-92 NSCLC
K-562 leukemia = tested on: K-562 leukemia
MALME-3M melanoma = tested on: MALME-3M melanoma
RXF 393 renal = tested on: RXF 393 renal
UACC-257 melanoma = tested on: UACC-257 melanoma
SK-MEL-2 melanoma = tested on: SK-MEL-2 melanoma
SN12C renal = tested on: SN12C renal
TK-10 renal = tested on: TK-10 renal
CAKI-1 renal = tested on: CAKI-1 renal
A498 renal = tested on: A498 renal
RPMI-8226 leukemia = tested on: RPMI-8226 leukemia
BT-549 breast = tested on: BT-549 breast
MDA-MB-435 melanoma = tested on: MDA-MB-435 melanoma
HCC-2998 colon = tested on: HCC-2998 colon
OVCAR-3 ovarian = tested on: OVCAR-3 ovarian

Measured: growth

COc1cc(C)c(-c2ccc(OC)c(=O)cc2C)c(OC)c1OC
-10.8% (active) and 115% (inactive): RXF 393 renal
-4.07% (active) and 99.6% (inactive): MDA-MB-435 melanoma
0.162% (active) and 113% (inactive): SK-MEL-2 melanoma
-18% (active) and 86.9% (inactive): A498 renal
6.36% (active) and 85.8% (inactive): K-562 leukemia
inactive: HOP-92 NSCLC 39.6% and 85.5% | MALME-3M melanoma 46.7% and 95.3% | UACC-257 melanoma 56.2% and 97.6% | SN12C renal 37.1% and 98.3% | TK-10 renal 94.5% and 94.2% | CAKI-1 renal 39.6% and 86.1% | RPMI-8226 leukemia 15% and 94.4% | BT-549 breast 15.7% and 120% | HCC-2998 colon 10.6% and 114%

C/C=C/CC(C)C(O)[C@H](NC(=O)[C@@H]1CCCN1C(=O)C(C)(C)NC(=O)CCCCCCCCC)C(=O)N[C@@](C)(CC)C(=O)N[C@@H](CCC(N)=O)C(=O)N[C@H](CCC(N)=O)C(=O)NC(C)(C)C(=O)NC(C)(C)C(=O)N[C@@H](CCC(N)=O)C(=O)N[C@H](CC(C)C)C(=O)N[C@H](CO)CC(C)C (stereo partly specified)
-61.8% (active) and 31.5% (inactive): RXF 393 renal
inactive: SK-MEL-2 melanoma 13.2% and 89.1% | SN12C renal 18.6% and 12.1% | TK-10 renal 59.9% and 97.1% | CAKI-1 renal 13.1% and 44.1% | OVCAR-3 ovarian 76.2%
active: MALME-3M melanoma -65.1% and -22% | UACC-257 melanoma -66.9% and 3.39% | BT-549 breast -33.5% | MDA-MB-435 melanoma -84.2% and -6.26%
-12% (active) and 13.2% (inactive): HCC-2998 colon
7.21% (active) and 76.4% (inactive): HOP-92 NSCLC
7.09% (active) and 29.1% (inactive): RPMI-8226 leukemia
-17.8% (active) and 16.5% (inactive): K-562 leukemia
-40.8% (active) and 38.8% (inactive): A498 renal

CCCCCCCCCC(=O)N[C@@](C)(CC)C(=O)N1CCC[C@H]1C(=O)N[C@@H](CC(C)C)C(=O)N[C@@](C)(CC)C(=O)N[C@@H](CCC(N)=O)C(=O)N[C@H](CCC(N)=O)C(=O)NC(C)(C)C(=O)NC(C)(C)C(=O)N[C@@H](CCC(N)=O)C(=O)N[C@H](CC(C)C)C(=O)N[C@H](CO)CC(C)C
-15.6% (active) and 21.9% (inactive): K-562 leukemia
active: HOP-92 NSCLC -93.1% and -69.1% | MALME-3M melanoma -89.7% and -98.6% | RXF 393 renal -89.1% and -89.3% | UACC-257 melanoma -88.1% and -80.1% | SK-MEL-2 melanoma -90.7% and -86% | SN12C renal -86.9% and -98.8% | TK-10 renal -73.6% and -83.4% | CAKI-1 renal -92.4% and -100% | A498 renal -92.4% and -81.1% | RPMI-8226 leukemia -53.6% and -31.8% | OVCAR-3 ovarian -74.5% | BT-549 breast -91% and -85.5% | MDA-MB-435 melanoma -94% and -97.5% | HCC-2998 colon -87.4% and -89.4%

CC(=O)O[C@@H]1C[C@H]2O[C@@H]3C=C(C)CC[C@]3(C)[C@]1(C)[C@]21CO1
active: K-562 leukemia 4.68% | MALME-3M melanoma 5.52% | RXF 393 renal 4.11% | SK-MEL-2 melanoma -3.89% | RPMI-8226 leukemia -14.7% | BT-549 breast -14.3% | MDA-MB-435 melanoma 2.02% | HCC-2998 colon 8.92%
inactive: HOP-92 NSCLC 16.8% | SN12C renal 20.7% | TK-10 renal 66.6% | A498 renal 34.6% | OVCAR-3 ovarian 14.7%

CC1=C2C(=C[C@@](C)(C=O)[C@@H]2O)C(=O)[C@](C)(O)C12CC2
inactive: K-562 leukemia 24.2% | SN12C renal 26.1% | CAKI-1 renal 12.6%
active: HOP-92 NSCLC -8.36% | MALME-3M melanoma -32.6% | RXF 393 renal -77% | UACC-257 melanoma 6.75% | SK-MEL-2 melanoma -37.8% | TK-10 renal 2.16% | A498 renal -57% | OVCAR-3 ovarian -10.1% | BT-549 breast -6.13% | HCC-2998 colon -25.1%

CN1C(=O)[C@]23SSC1(C)C(=O)N2[C@H]1Nc2ccccc2C1([C@@]12c4ccccc4N[C@@H]1N1C(=O)C4(C)SS[C@]1(C(=O)N4C)[C@H]2O)[C@@H]3O (stereo partly specified)
active: K-562 leukemia 2.18% | MALME-3M melanoma -81.5% | RXF 393 renal -93.3% | UACC-257 melanoma -96.9% | SN12C renal -96.1% | TK-10 renal -95.7% | CAKI-1 renal -99.8% | RPMI-8226 leukemia -16.9% | BT-549 breast -99.5% | MDA-MB-435 melanoma -94.3% | HCC-2998 colon -83.8%

C/C=C/CC(C)C(O)[C@H](NC(=O)[C@@H]1CCCN1C(=O)C(C)(C)NC(=O)CCCCCCC)C(=O)N[C@@](C)(CC)C(=O)N[C@@H](CCC(N)=O)C(=O)N[C@H](CCC(N)=O)C(=O)NC(C)(C)C(=O)NC(C)(C)C(=O)N[C@@H](CCC(N)=O)C(=O)N[C@H](CC(C)C)C(=O)N[C@H](CO)CC(C)C (stereo partly specified)
inactive: HOP-92 NSCLC 106% and 29.4% | SK-MEL-2 melanoma 115% and 34% | TK-10 renal 115% and 28.2% | CAKI-1 renal 101% and 28.5% | OVCAR-3 ovarian 113% and 23.8% | HCC-2998 colon 114% and 24%
active: A498 renal -7.1%
106% (inactive) and -33.7% (active): UACC-257 melanoma
112% (inactive) and -10.7% (active): RXF 393 renal
109% (inactive) and -65.1% (active): MALME-3M melanoma
118% (inactive) and -60.9% (active): BT-549 breast
105% (inactive) and -9.85% (active): RPMI-8226 leukemia
101% (inactive) and 6.14% (active): K-562 leukemia
104% (inactive) and -47.4% (active): MDA-MB-435 melanoma
102% (inactive) and 9.5% (active): SN12C renal

COc1cc2c(O[C@@H]3OC[C@H](O)[C@H](O)[C@H]3O)c3c(c(-c4ccc5c(c4)OCO5)c2cc1OC)C(=O)OC3
inactive: K-562 leukemia 19.3% | MALME-3M melanoma 54.4% | RXF 393 renal 53.6% | UACC-257 melanoma 23.6% | SK-MEL-2 melanoma 49% | SN12C renal 56.2% | A498 renal 15% | RPMI-8226 leukemia 89.8% | OVCAR-3 ovarian 80.2% | BT-549 breast 31% | MDA-MB-435 melanoma 39.5% | HCC-2998 colon 73.4%

Cc1ccc(CNc2nc3ccc(OC/C(=C/F)CN)cc3o2)cn1
active: SN12C renal -37.4%
inactive: HOP-92 NSCLC 93.9% | K-562 leukemia 108% | MALME-3M melanoma 105% | RXF 393 renal 69.1% | UACC-257 melanoma 104% | SK-MEL-2 melanoma 110% | TK-10 renal 71.9% | CAKI-1 renal 68.3% | A498 renal 58.4% | RPMI-8226 leukemia 105% | OVCAR-3 ovarian 109% | MDA-MB-435 melanoma 99.6% | HCC-2998 colon 111%

COC(=O)[C@H]1[C@@H](O)[C@@]2(O)c3c(OC)cc(OC)cc3O[C@@]2(c2ccc(OC)cc2)[C@@H]1c1ccccc1
active: HOP-92 NSCLC -12.5% | K-562 leukemia 2.1% | MALME-3M melanoma -21.8% | RXF 393 renal -20.3% | SK-MEL-2 melanoma -45.5% | SN12C renal -11.5% | TK-10 renal -11.9% | CAKI-1 renal -6.21% | A498 renal -31.4% | RPMI-8226 leukemia -9.7% | OVCAR-3 ovarian -9.22% | BT-549 breast -17.5% | MDA-MB-435 melanoma -11.1% | HCC-2998 colon 0.34%

CC1=C[C@H]2O[C@@H]3C[C@H]4OC(=O)/C=C\C=C\[C@H]([C@@H](C)O)OCC[C@@H](C)[C@H](O)C(=O)OC[C@@]2(CC1)[C@]4(C)[C@]31CO1
active: HOP-92 NSCLC -22% | K-562 leukemia -10.1% | MALME-3M melanoma -67.9% | RXF 393 renal -73.7% | SK-MEL-2 melanoma -53.2% | SN12C renal -19% | TK-10 renal -25.4% | A498 renal -80.6% | RPMI-8226 leukemia -28.7% | OVCAR-3 ovarian -18.2% | BT-549 breast -24.8% | MDA-MB-435 melanoma -85.2% | HCC-2998 colon -59.9%

COc1cc2c(cc1OC)[C@@H]1N(CC2)C(=O)c2ccccc2[C@@]1(C)C(=O)O
inactive: HOP-92 NSCLC 123% | K-562 leukemia 105% | MALME-3M melanoma 64.6% | RXF 393 renal 127% | UACC-257 melanoma 107% | SK-MEL-2 melanoma 109% | SN12C renal 102% | TK-10 renal 107% | CAKI-1 renal 101% | A498 renal 89.4% | RPMI-8226 leukemia 110% | OVCAR-3 ovarian 122% | BT-549 breast 108% | MDA-MB-435 melanoma 103% | HCC-2998 colon 110%

CC1=C[C@H]2O[C@@H]3C[C@@H](O)[C@](C)([C@@]2(C)CC1)[C@@]31CO1
inactive: HOP-92 NSCLC 41.3% | K-562 leukemia 18.5% | MALME-3M melanoma 21% | RXF 393 renal 15.3% | SK-MEL-2 melanoma 22.6% | SN12C renal 25.4% | TK-10 renal 52.8% | A498 renal 39.2% | RPMI-8226 leukemia 29.3% | OVCAR-3 ovarian 38.9% | BT-549 breast 21.1% | MDA-MB-435 melanoma 21.1% | HCC-2998 colon 18.2%

CN(CCF)/N=N/c1nc[nH]c1C(N)=O
active: SK-MEL-2 melanoma -20.9%
inactive: HOP-92 NSCLC 77.9% | K-562 leukemia 22.2% | MALME-3M melanoma 37.5% | RXF 393 renal 76.6% | UACC-257 melanoma 53.8% | SN12C renal 48.4% | TK-10 renal 25.2% | CAKI-1 renal 14.1% | A498 renal 87% | RPMI-8226 leukemia 25.5% | BT-549 breast 85.8% | MDA-MB-435 melanoma 39.6% | HCC-2998 colon 38.7%
